In all, about 410,000 compounds went through this assay and about 18,000 (4.4%) were called active. Not shown: some 7% with an inconclusive outcome. This excerpt belongs to a sample that is enriched for actives. Values without a mark were called inactive. Cut-off read from the data, not from the text of the source: active = activity change below about -60%; inconclusive = no clear call, values can overlap the other calls; inactive = above about -39%.
Assay: qHTS Assay for inhibitors of the human cytomegalovirus (HCMV)
Conditions: HFF cells, HCMV-luciferase reporter, 72 h; at 57.5 µM; stronger effect = lower value
Procedure, shortened: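 Cell-based, HFFs, 1000 cells/well, 16 h 37C; cpds in DMSO + HCMV-luc, MOI 1 PFU/cell; 72 h 37C; OneGlo luminescence after 5 min RT; norm. to buffer vs Salinomycin 10uM.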
% is set by controls: 0 for no effect and ±100 for the full control effect.

SMILES	activity change, negative = inhibition
CCC(C)c1ccc2oc(-c3ccc(NC(=O)c4cc5ccccc5o4)cc3)nc2c1 (configuration not stated)	-17.9%
O[C@H]1C[C@H](c2ccc(Cl)cc2)N(Cc2cccs2)C[C@@H]1n1cc(C2CC2)nn1	15%
Cc1ccc(/C=C/C(=O)Nc2ccc([N+](=O)[O-])c(NC(=O)/C=C/c3ccc(C)o3)c2)o1	-77% (active)
COc1cc2c(cc1OC)C(c1ccccc1Br)NC(=O)C2 (configuration not stated)	-67.4% (active)
Cc1cccc(N2CCN(c3c(CN4CCCC4)c(=O)oc4ccccc34)CC2)c1C	21.8%
O=C(COc1ccc2ccc(=O)oc2c1)NCC(O)c1ccccc1 (configuration not stated)	-6.86%
CC(C)c1ccc(S(=O)(=O)N2CCC3(CC2)OCCO3)cc1	-60.4% (active)
Cc1nonc1C1CCCN1C(=O)c1cc(COc2cccc(C(F)(F)F)c2)on1 (configuration not stated)	10.6%
O=C(O)c1ccc(OCC2CCCO2)cc1 (configuration not stated)	63.5%
COc1ccc(C(=O)Nc2cccc(C(=O)OCc3cc(=O)n4c5c(sc4n3)CCCC5)c2)cc1	-36%
COc1cc(C2NC(=O)NC(c3ccccc3)=C2C(C)=O)c(Br)cc1OCC(N)=O (configuration not stated)	-0.681%
CC1C(c2ccccc2)=[N+]([O-])C2(CCCC2)N1O (configuration not stated)	21.7%
COC(=O)c1c(NC(=O)CSc2nncs2)sc2c1CCCCC2	-61.6% (active)
CN(c1ccccc1)S(=O)(=O)c1cc(C(=O)N2CCN(c3ncccn3)CC2)ccc1Cl	-61.7% (active)
O=C(NCC(c1cccnc1)N1CCc2ccccc21)c1cccc(C(F)(F)F)c1 (configuration not stated)	-36.7%
COc1ccc(-n2c(=O)c3c(c4cc(OC)ccc4n3C)n(Cc3cccc(C)c3)c2=O)cc1	-5.82%
Cc1nc2ccccc2c2oc(C(=O)NCCCN3CCC(C)CC3)cc12	52.7%
CCc1ccc2oc(=O)cc(CN3CCCCC3C)c2c1 (configuration not stated)	-19%
COC(=O)c1ccc(NC(=O)CSc2n[nH]c(-c3ccccc3)n2)cc1	16.1%
CCOc1cc(/C=C(\C#N)C(=O)Nc2ccccc2C)ccc1OCc1cc(=O)n2nc(CC)sc2n1	-5.21%
COc1cc(NC(=O)c2nn(-c3ccc(C)cc3)c(=O)c3c2c2ccccc2n3C)cc(OC)c1OC	8.56%
COc1cccc2sc(Nc3nc(C)c(C(C)=O)s3)nc12	-77% (active)

SMILES	activity change, negative = inhibition
COC(=O)[C@@]1(Cc2ccc(OC)cc2)[C@H]2c3cc(C(=O)N4CCCC4)n(Cc4ccc(OC(F)(F)F)cc4)c3C[C@H]2CN1C(=O)c1ccccc1	-18.9%
CC(=CCOc1ccc2ccc(=O)oc2c1)C1=CC(=O)C(C)(C)O1	-76.5% (active)
CCOc1ccc(CNC(=O)c2ccc3nc(CC)c(CC)nc3c2)cc1OC	-2.8%
CCOc1cc2[nH]c(=S)n(CCN3CCCCC3C)c(=O)c2cc1OCC (configuration not stated)	0.001%
COc1ccc(-c2cnc(SCCNC(=O)c3ccc4c(c3)OCO4)[nH]2)cc1	-28.5%
CC(=O)N1c2ccc(S(=O)(=O)N3CCCC(C(=O)Nc4ccc(C)cc4C)C3)cc2CC1C (configuration not stated)	33.5%
CN(CC(=O)Nc1ccccc1C(F)(F)F)C(=O)Cc1ccccc1F	-12.2%
CCNC(=S)Nc1ccc2c(c1)c(=O)n(C)n2Cc1ccc(Cl)cc1	-4.48%
COc1cccc(-n2ccn(CC(=O)NCc3ccc(C)cc3)c(=O)c2=O)c1	-17.1%
CC(=O)OC1CCC2(C)C(=CCC3C4CC(=O)N(O)C(=O)C4(C)CCC32)C1 (configuration not stated)	17.9%
Cc1nc2ccccn2c(=O)c1NC(=O)c1c(F)cccc1F	-14.4%
CCOC(=O)N1CCC(NC(=O)c2cnn(-c3cccc(C)c3)c2C2CCN(C(=O)OC(C)(C)C)CC2)CC1	0% (active)
O=C1CSC2(C(=O)N(Cc3ccccc3)c3ccccc32)N1c1cccc(F)c1 (configuration not stated)	-27.5%
CSc1ccccc1-c1nnc(NC(=O)c2ccc3c(c2)OCCO3)o1	21.3%
CCC(=O)N(Cc1cc2ccccc2[nH]c1=O)c1ccc(OC)cc1	18.3%
Cc1ncn2cc(-c3ccc(Cl)cc3Cl)[nH]c(=O)c12	-32.3%
Cc1ccc(-n2ncc3c(N4CCC(C(N)=O)CC4)ncnc32)cc1	80.5%
Cc1cccc(CSc2nc3ccncc3n2Cc2ccc(C(=O)O)cc2)c1	9.17%
COc1ccccc1NC(=O)C1CCCN1S(=O)(=O)c1ccc(Cl)cc1 (configuration not stated)	0.0905%
O=C(CC(c1cccs1)N1Cc2ccccc2C1=O)Nc1ccc(F)c(F)c1 (configuration not stated)	-28.8%
O=c1oc2ccccc2cc1-c1cn(-c2ccccc2)c(=S)[nH]1	-86.5% (active)
Cn1c(=O)c(C(=O)O)nn(-c2ccccc2)c1=O	-0.182%

SMILES	activity change, negative = inhibition
CC(=O)C[C@@H](O)CC(=O)[C@H]1OC(=O)CCCCCCc2ccccc21	6.44%
O=S(=O)(c1ccc(Br)cc1)c1nnn2c1nc(N1CCOCC1)c1sccc12	18.7%
Cc1ccccc1N1CC(C(=O)Nc2ccc3c(c2)OCO3)CC1=O (configuration not stated)	31.2%
CCOc1cccc2c1N[C@@H](c1ccc(C(=O)O)cc1)[C@H]1CC=C[C@@H]21	-5.85%
CC1CCCN(c2nc3c(S(=O)(=O)c4ccc(C(C)C)cc4)nnn3c3ccsc23)C1 (configuration not stated)	20%
Cc1cc(Cl)ccc1NC(=O)Cc1ccc(NC(=O)N2CCCCc3ccccc32)cc1	25.1%
Cn1cccc1Cc1nnc(SCC(=O)NCc2ccc3c(c2)OCO3)n1CCc1ccccc1	-7.07%
CCOC(=O)c1cnc2c(C)cc(Cl)cc2c1NCCc1ccc(OC)c(OC)c1	-5.49%
CC1CCN(C(=O)Cn2c(=O)n(-c3ccc(Cl)cc3)c(=O)c3c4c(sc32)CCC4)CC1	3.05%
Cc1c(NC(=O)c2c([N+](=O)[O-])cnn2C)c(=O)n(-c2ccccc2)n1C	7.76%
Cc1ccc(CNC(=O)Cn2c(=O)ccc3cc(S(=O)(=O)N4CCCC4)ccc32)cc1	-10.3%
Cc1ccc(NC(=O)CC2C(=O)N(Cc3ccccc3)C(=S)N2NC(=O)c2cccc(F)c2)c(C)c1 (configuration not stated)	-70.8% (active)
Cc1cc(Cl)c(S(=O)(=O)Nc2ccc3c(c2)OCCO3)cc1OCC(N)=O	-65.5% (active)
O=C(CCc1ccccc1)NCc1ccc2c(c1)CCN2C(=O)c1ccccc1	-7.19%
CNC(=O)/C(C#N)=C/c1c(F)cccc1Cl	-80.3% (active)
CCn1c(=O)c2cc(C(=O)Nc3cccc(C(C)=O)c3)sc2c2ccccc21	8.05%
COc1cc2[nH]c(=S)n(CCN3CCCCC3C)c(=O)c2cc1OC (configuration not stated)	-75.7% (active)
CCCOc1ccc(Cl)cc1Nc1nc(NCCO)nc(N2CCCC2)n1	14.9%
COCCNc1nc(-n2nc(C)cc2C)nc2sc3c(c12)CCCC3	-6.15%
CC(=O)Nc1ccc(NC(=O)c2cc3sccc3n2Cc2ccc(F)cc2)cc1	-10%
CCC(Sc1nc2n[nH]c(C)c2c(=N)n1-c1ccccc1Cl)C(=O)N(CC)CC (configuration not stated)	10.8%
Cc1cc(C)c(C(=O)CSc2nc(C)cc(=O)[nH]2)c(C)c1	19%

SMILES	activity change, negative = inhibition
COc1ccc(CCNC(=O)COC(=O)Cc2cc(OC)c(OC)c(OC)c2)cc1	-11.8%
Cc1ccc2nc(COc3cccc(NC(=O)c4cccc(Cl)c4)c3)cc(=O)n2c1	9.28%
Cc1ccc(C)c(N2CCN(C(=O)CCCCCn3c(=S)[nH]c4ccc(N5CCOCC5)cc4c3=O)CC2)c1	-88.3% (active)
COc1ccc(OCC(=O)Nc2cc(C)c(Cl)cc2OC)c([N+](=O)[O-])c1	-64.3% (active)
Cc1ccc(NC(=O)c2ccc(CSc3ncnc4nc[nH]c34)cc2)c(C)c1	-37%
Cc1ccccc1CN1CCC(CNC(=O)c2c(C)oc3ncnc(N4CCCCC4)c23)CC1	-4.04%
CCN(CC)C(=O)CSC1c2ccccc2C(=O)N1c1ccccc1 (configuration not stated)	-6.4%
Cc1ccccc1NC(=O)c1cc2c([nH]c1=O)CC(C)(C)CC2=O	43%
O=C(NCC12CC3CC(CC(C3)C1)C2)c1cc2nc(-c3ccccc3)cc(C(F)(F)F)n2n1	-2.2%
COc1ccc(NC(=O)CN(C)C(=O)c2n[nH]c3ccccc23)cc1	5.1%
COc1ccccc1CNc1nccn(-c2ccc(F)cc2)c1=O	18.6%
O=C(NCCCN1CCCC1=O)C(=O)NCC1OCCN1S(=O)(=O)c1ccc(Br)cc1 (configuration not stated)	-19.1%
O=C(Nc1ccc(Br)cc1)c1cc2nc(-c3ccccc3)cc(-c3ccccc3)n2n1	22.2%
Cc1cc(C(=O)COc2ccccc2Cl)c(C)n1C1CC1	-67.2% (active)
CC12CCC(=O)N1C(C(=O)NCCN1C(=O)S/C(=C\c3ccccc3F)C1=O)CS2 (configuration not stated)	-21.8%
COc1ccc(CNCCc2c[nH]c3ccccc23)cc1OC	4.34%
COCCNC(=O)c1ccc2c(c1)ncn2-c1ccc(C)c(Cl)c1	52.5%
CCc1nc2ccc(C(=O)N3CCN(c4cc(Cl)ccc4C)CC3)cc2nc1CC	33.5%
CCOC(=O)C1CCC(CN(Cc2ccc(OC)cc2)S(=O)(=O)c2ccc(F)c(C(=O)Nc3cc(C)ccc3C)c2)CC1 (configuration not stated)	-8.08%
CC(=O)c1ccc(NC(c2ccc(F)cc2)c2nnc(-c3ccccc3)o2)cc1 (configuration not stated)	16.8%
O=S(=O)(NCCS(=O)(=O)N1CCN(c2ccccc2)CC1)c1ccc(Cl)cc1	-35.4%
